According to PubChem BioAssay (NCATS):
Values joined by “and” are separate entries in the source; they are usually repeats but may differ in a detail not shown here. Identical values can stand only once. Results filed as inconclusive are left out. Entries that show only a call come without a potency. Values without a mark were called inactive. Active and inactive are the calls of the source. Unless noted, calls come from the whole dose curve; as a rule, active = well fitted curve in the direction sought with a large enough effect; inconclusive = small, poorly fitted or top-dose-only effect, or another doubt; inactive = no such curve, though single readings can be large; an effect the other way counts as inactive or inconclusive.

Key:
[1] = biological target: Cellular tumor antigen p53 (Homo sapiens) (UniProt P04637); test: Primary qHTS for small molecule compounds that upregulate eGFP-tagged delta133p53alpha (in N-terminal) cells. (AID 2060322); settings: NCI-H358 eGFP-delta133p53alpha fluorescence, 24 h; activation: active compounds read high; note: nearly all actives have a fitted effect of over 75% in size; note: potency is the fitted concentration of half-maximal effect;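 for activation: cells pre-induced with doxycycline then dosed without doxycycline; series mostly up to about 56 µM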
Chain of Cellular tumor antigen p53 (Homo sapiens) (P04637 whole entry, looked up): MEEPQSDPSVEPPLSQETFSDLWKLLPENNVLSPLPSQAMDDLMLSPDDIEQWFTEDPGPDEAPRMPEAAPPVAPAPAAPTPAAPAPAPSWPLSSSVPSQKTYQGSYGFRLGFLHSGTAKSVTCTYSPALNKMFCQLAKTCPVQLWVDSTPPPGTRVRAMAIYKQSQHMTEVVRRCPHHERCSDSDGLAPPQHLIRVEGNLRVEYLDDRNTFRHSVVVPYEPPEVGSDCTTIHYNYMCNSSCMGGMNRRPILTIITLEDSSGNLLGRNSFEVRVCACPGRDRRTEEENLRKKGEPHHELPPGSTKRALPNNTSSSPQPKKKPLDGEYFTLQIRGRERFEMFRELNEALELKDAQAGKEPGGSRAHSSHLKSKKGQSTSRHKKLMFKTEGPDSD
How it was run: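 NCI-H358 cells pre-induced 24 h with 10 ng/ml doxycycline for eGFP-delta133p53alpha, plated dox-free and exposed 24 h at 37C to titrated compounds. Fixed, Hoechst-stained; gated GFP peak intensity by laser scanning cytometry, normalized to DMSO (0%) and 57.5 uM 5-azacytidine (100%).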

[2] = biological target: Aldehyde dehydrogenase, mitochondrial (Homo sapiens) (UniProt P05091); test: qHTS for Inhibitors of the Aldehyde Dehydrogenase Family (ALDH2) Confirmatory screens (AID 2061303; active = well fitted inhibition curve with a large enough effect; title and protocol of this record describe different tests; note: nearly all actives have a fitted effect of over 45% in size; note: potency is the fitted concentration of half-maximal effect)
[3] = qHTS for Inhibitors of the Aldehyde Dehydrogenase Family (ALDH1A2, ALDH1A3, ALDH2, ALDH3A1) (AID 2061307); note: nearly all actives have a fitted effect of over 50% in size; for potency: test system not described further here; potency is the fitted concentration of half-maximal effect
[4] = biological target: Aldehyde dehydrogenase, mitochondrial (Homo sapiens) (UniProt P05091); test: qHTS for Inhibitors of the Aldehyde Dehydrogenase Family (ALDH2) Primary screen (AID 2061308); note: nearly all actives have a fitted effect of over 55% in size
[5] = biological target: Retinaldehyde dehydrogenase 3 (Homo sapiens) (UniProt P47895); test: qHTS for Inhibitors of the Aldehyde Dehydrogenase Family (ALDH1A3) Validation screen (AID 2061312); note: nearly all actives have a fitted effect of over 45% in size
[6] = biological target: Retinal dehydrogenase 2 (Homo sapiens) (UniProt O94788); test: qHTS for Inhibitors of the Aldehyde Dehydrogenase Family (ALDH1A2) Confirmation screens (AID 2061314); note: nearly all actives have a fitted effect of over 65% in size
[7] = biological target: Retinaldehyde dehydrogenase 3 (Homo sapiens) (UniProt P47895); test: qHTS for Inhibitors of the Aldehyde Dehydrogenase Family (ALDH1A3) Primary screen (AID 2061315)
[8] = biological target: Aldehyde dehydrogenase 1A1 (Homo sapiens) (UniProt P00352); test: qHTS for Inhibitors of the Aldehyde Dehydrogenase Family (ALDH1A1) Confirmatory screens (AID 2061316); note: nearly all actives have a fitted effect of over 65% in size; note: potency is the fitted concentration of half-maximal effect
[9] = biological target: Retinaldehyde dehydrogenase 3 (Homo sapiens) (UniProt P47895); test: qHTS for Inhibitors of the Aldehyde Dehydrogenase Family (ALDH1A3) Confirmatory screens (AID 2061311); note: nearly all actives have a fitted effect of over 60% in size; note: potency is the fitted concentration of half-maximal effect
[10] = BET inhibitor-based combinations targeting novel dependencies in MECOM-rearranged (r) AML: SET-2 cell line (AID 2202231); settings: SET-2 AML cells viability, CellTiter-Glo luminescence, 48 h; viability: active compounds read low, concentration not given here; note: nearly all actives have a fitted effect of over 35% in size; note: potency is the fitted concentration of half-maximal effect
How it was run: (§1)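 A 48 hr incubation preceded viability reading by CellTiter-Glo, with 15 min room-temperature development. Dose series had 11 points; normalization used DMSO and empty wells; AUC was computed and mean-centered per line as Z-AUC.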

[11] = BET inhibitor-based combinations targeting novel dependencies in MECOM-rearranged (r) AML: OCI-AML3 cell line (AID 2202232); settings: Potency: OCI-AML3 viability; note: nearly all actives have a fitted effect of over 35% in size; note: potency is the fitted concentration of half-maximal effect
How it was run: as §1

[12] = BET inhibitor-based combinations targeting novel dependencies in MECOM-rearranged (r) AML: HNT-34 cell line (AID 2202234); note: nearly all actives have a fitted effect of over 35% in size; note: potency is the fitted concentration of half-maximal effect
How it was run: (§2)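 Each compound is tested in an 11-point concentration series against 500 seeded cells/well for 48 hr. The luminescent viability signal is normalized to DMSO and blank wells, then reduced to AUC and a cell-line-centred Z-AUC.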

[13] = BET inhibitor-based combinations targeting novel dependencies in MECOM-rearranged (r) AML: UCSD-AML1 cell line (AID 2202235); note: nearly all actives have a fitted effect of over 40% in size; note: potency is the fitted concentration of half-maximal effect
How it was run: as §2

[14] = BET inhibitor-based combinations targeting novel dependencies in MECOM-rearranged (r) AML: AML-191 cell line (AID 2202236; note: nearly all actives have a fitted effect of over 35% in size; note: potency is the fitted concentration of half-maximal effect)
How it was run: as §1

[15] = BET inhibitor-based combinations targeting novel dependencies in MECOM-rearranged (r) AML: AML-194 cell line (AID 2202237; note: nearly all actives have a fitted effect of over 40% in size; note: potency is the fitted concentration of half-maximal effect)
How it was run: as §1

[16] = BET inhibitor-based combinations targeting novel dependencies in MECOM-rearranged (r) AML: MV-4-11 cell line (AID 2202233); note: potency is the fitted concentration of half-maximal effect; nearly all actives have a fitted effect of over 45% in size
How it was run: as §2

## NCCCCN(Cc1nc2ccccc2[nH]1)[C@H]1CCCc2cccnc21
[1]
  activation: 1.43%
[2]
  Potency: inactive
[3]
  Potency: inactive
[4]
  Potency: inactive
[5]
  Potency: inactive
[6]
  Potency: inactive
[7]
  Potency: inactive
[8]
  Potency: inactive

## Cc1ccc(-c2c(C(=O)CCl)n(CCCO)c3ncnc(N)c23)cc1
[1]
  Potency: 12 µM (active)
[2]
  Potency: inactive
[3]
  Potency: inactive
[4]
  Potency: inactive
[7]
  Potency: inactive
[8]
  Potency: inactive

## O=C1C(c2c(O)[nH]c3ccccc23)=Nc2ccccc21
[1]
  activation: -10.6% and 17.7%
[2]
  Potency: inactive
[3]
  Potency: inactive
[4]
  Potency: inactive
[9]
  Potency: inactive
[7]
  Potency: inactive
[8]
  Potency: inactive
[10]
  viability: 103%
[11]
  Potency: inactive
[12]
  Potency: inactive
[13]
  Potency: inactive
[14]
  Potency: inactive
[15]
  Potency: inactive

## CC(=O)OCC(=O)[C@@]1(O)[C@H](C)C[C@H]2[C@@H]3C=C(C)C4=Cc5c(cnn5-c5ccccc5)C[C@]4(C)[C@@H]3[C@@H](O)C[C@@]21C
[1]
  activation: 2.08%
[2]
  Potency: inactive
[3]
  Potency: inactive
[4]
  Potency: inactive
[6]
  Potency: inactive
[7]
  Potency: inactive
[8]
  Potency: inactive
[10]
  viability: 96.5%
[11]
  Potency: inactive
[13]
  Potency: inactive

## CCOc1ccc(Nc2nc(-c3c(C)nc4ccccn34)cs2)cc1
[1]
  activation: -3.9% and 0%
[2]
  Potency: 15.8 µM (active)
[3]
  Potency: 7.94 µM (active)
[4]
  Potency: inactive
[5]
  Potency: inactive
[6]
  Potency: inactive
[7]
  Potency: inactive
[10]
  Potency: 0.132 µM (active)
[11]
  Potency: 0.0833 µM (active)
[14]
  Potency: 0.0833 µM (active)
[15]
  Potency: 0.332 µM (active)

## C=C1CC23CC1CCC2C12OC(=O)C(C)(CCC1O)C2C3C(=O)O (stereo not given)
[1]
  activation: 21.4%
[2]
  Potency: inactive
[3]
  Potency: inactive
[4]
  Potency: inactive
[6]
  Potency: inactive

## O=C(OCC1=C[C@@H](O)[C@@H]2C=CO[C@@H](O[C@@H]3O[C@H](CO)[C@@H](O)[C@H](O)[C@H]3O)[C@H]12)c1ccc(O)cc1
[1]
  activation: 3.57%
[2]
  Potency: inactive
[3]
  Potency: inactive
[4]
  Potency: inactive
[6]
  Potency: inactive
[7]
  Potency: inactive

## CC1(C)[C@H](C(=O)O)N2C(=O)C[C@H]2S1(=O)=O
[1]
  activation: -10% and -6.44% and -12.3%
[2]
  Potency: inactive
[3]
  Potency: inactive
[4]
  Potency: inactive
[6]
  Potency: inactive
[7]
  Potency: inactive
[8]
  Potency: inactive

## COc1cc(/C=C/C(=O)OC[C@H]2O[C@@H](OC3OC=C(C(=O)O)C4C(O)CC(C)(O)C34)[C@H](O)[C@@H](O)[C@@H]2O)cc(OC)c1O (stereo not given in full)
[1]
  activation: -12.2%
[2]
  Potency: inactive
[3]
  Potency: inactive
[4]
  Potency: inactive
[6]
  Potency: inactive

## C=C1CC[C@H]2[C@@](C)(CCC(OC3OC(CO)C(O)C(O)C3O)[C@@]2(C)CO)C1C(=O)CC1=CCOC1=O (stereo not given in full)
[1]
  activation: -1.53%
[2]
  Potency: inactive
[3]
  Potency: inactive
[4]
  Potency: inactive
[6]
  Potency: inactive

## OC[C@@]1(O)CO[C@@H](OC[C@H]2O[C@@H](Oc3ccccc3)[C@H](O)[C@@H](O)[C@@H]2O)[C@@H]1O
[1]
  activation: -3.82%
[2]
  Potency: inactive
[3]
  Potency: inactive
[4]
  Potency: inactive
[6]
  Potency: inactive
[8]
  Potency: inactive

## CCOc1ccc2ccccc2c1C(=O)N[C@@H]1C(=O)N2[C@@H]1SC(C)(C)[C@@H]2C(=O)O
[1]
  activation: 5.08% and -4.77%
[2]
  Potency: inactive
[3]
  Potency: inactive
[4]
  Potency: inactive
[5]
  Potency: inactive
[6]
  Potency: inactive
[8]
  Potency: inactive

## CNC(=O)c1cc(Oc2ccc(NC(=O)c3cccc(C(F)(F)F)c3)cc2)ccn1
[1]
  activation: 8.04%
[2]
  Potency: inactive
[3]
  Potency: 6.34 µM (active)
[4]
  Potency: inactive
[6]
  Potency: inactive
[7]
  Potency: inactive
[8]
  Potency: inactive

## CC1CCC23COC(=O)C2=CC(O)CC3C1(C)CCC1=CC(O)OC1=O (stereo not given)
[1]
  activation: -3.82%
[2]
  Potency: inactive
[3]
  Potency: inactive
[4]
  Potency: inactive
[6]
  Potency: inactive
[7]
  Potency: inactive

## CCC[C@H](N[C@@H](C)C(=O)N1[C@H](C(=O)O)C[C@@H]2CCCC[C@@H]21)C(=O)O
[1]
  activation: -7.64%
[2]
  Potency: inactive
[3]
  Potency: inactive
[4]
  Potency: inactive
[6]
  Potency: inactive
[7]
  Potency: inactive
[8]
  Potency: inactive

## CSC(=O)OCC1=C[C@@H]2OC(=O)C3=CO[C@@H](O[C@@H]4O[C@H](CO)[C@@H](O)[C@H](O)[C@H]4O)[C@H]1[C@@H]32
[1]
  activation: -22.1%
[2]
  Potency: inactive
[3]
  Potency: inactive
[4]
  Potency: inactive
[6]
  Potency: inactive
[8]
  Potency: inactive

## CC(C)Nc1cc(-c2c[nH]c(C(=O)N[C@H](CO)c3cccc(Cl)c3)c2)c(Cl)cn1
[1]
  Potency: 4.26 µM (active)
[2]
  Potency: inactive
[3]
  Potency: inactive
[4]
  Potency: inactive
[9]
  Potency: inactive
[7]
  Potency: inactive
[10]
  Potency: 20.9 µM (active)
[11]
  Potency: 2.35 µM (active)
[16]
  Potency: 13.2 µM (active)
[12]
  Potency: 4.68 µM (active)
[13]
  Potency: 7.42 µM (active)
[14]
  Potency: 7.42 µM (active)
[15]
  Potency: 8.33 µM (active)

## CCOc1ccc(Cc2nc(-c3c(C)nc4ccccn34)cs2)cc1
[1]
  activation: -8.33%
[2]
  Potency: 12.6 µM (active)
[3]
  Potency: 11.2 µM (active)
[4]
  Potency: inactive
[9]
  Potency: 14.1 µM (active)
[7]
  Potency: inactive
[8]
  Potency: 6.34 µM (active)
